PI4K2A block: inhibitors of human PI4K2A. Q9BTU6. purified PI4K2A, ADP-Glo luminescence, 1 h; active compounds read low. activity change, negative = inhibition, % at 76.9 µM. 420,000 tested, 0.13% active. AID 1346378; in the data active = activity change below about -50%; inconclusive = mostly about -30% to -49%;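 also: -100% = wells without enzyme as full effect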
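In this quantitative HTS, ADP production by PI4K2A was quantified luminescently after 1 h at ambient temperature; 100 microM adenosine served as plate-quality control.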
HTT aggregate: inhibitors of mutant huntingtin aggregate formation in PC12 cells | 220,000 tested, 1.1% active | Potency, µM (doses to about 46.1 µM), for inactives: at the top dose activity change, negative = inhibition, most hits filed as inhibitors | AID 1688 | PC12 HttQ103-GFP aggregates, Acumen cytometry, 40 h; also: potency is read from the fitted curve at half-maximal effect; % is scaled to controls: 0 for no effect and ±100 for the full control effect; nearly all actives have a fitted effect of over 60% in size
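PC12 cells with ecdysone-inducible HTT exon1 Q103-GFP, induced by 100 nM tebufenozide, given compounds in a concentration series. GFP aggregates (1–25 um, 6 SD above background) counted in lysates by laser-scanning cytometry, 488 nm excitation.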
HTT cytoprotect: cytoprotection in Huntington HTT-Q103 PC12 cell model; PC12 HTT-Q103 induced, cytoprotection, ATP luminescence, 40 h; Potency, µM (top dose mostly 56.4 µM), without a hit: cytoprotection (ATP increase), most hits filed as activators; 230,000 tested, 0.14% active; AID 1471; also: potency is read from the fitted curve at half-maximal effect; % of control where 0% means no effect; nearly all actives have a fitted effect of over 45% in size
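Huntington model: PC12 line, ecdysone-inducible HTTQ103 exon1–GFP, tebufenozide 100 nM. Test articles in a dose series. Endpoint luminescence from cellular ATP.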
GALK inh: blocks human galactokinase activity; P51570; AID 1868; 270,000 tested, 0.007% active; Potency, µM (top dose mostly 57.5 µM), for inactives: at the top dose activity change, negative = inhibition, hits mostly inhibitors; Purified GALK, Kinase-Glo residual ATP luminescence; also: potency is read from the fitted curve at half-maximal effect; % is scaled to controls: 0 for no effect and ±100 for the full control effect
Target sequence (P51570 whole entry, looked up): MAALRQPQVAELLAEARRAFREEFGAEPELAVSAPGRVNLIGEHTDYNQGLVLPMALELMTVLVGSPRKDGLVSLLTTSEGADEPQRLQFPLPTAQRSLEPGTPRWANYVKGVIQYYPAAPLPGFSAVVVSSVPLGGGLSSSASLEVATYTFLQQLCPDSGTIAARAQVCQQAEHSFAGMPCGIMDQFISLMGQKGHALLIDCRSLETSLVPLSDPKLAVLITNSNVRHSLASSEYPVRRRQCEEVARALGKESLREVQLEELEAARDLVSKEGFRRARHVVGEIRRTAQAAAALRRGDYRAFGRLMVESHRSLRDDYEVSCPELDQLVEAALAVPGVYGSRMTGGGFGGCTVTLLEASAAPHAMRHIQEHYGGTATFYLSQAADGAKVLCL
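Luminescence from leftover ATP (Ultra-Glo luciferase/luciferin) served as read-out after a 1 h room-temperature reaction of 5 nM GALK with 35 uM ATP and 100 uM galactose.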
The depositor's hits bear a star; ? = inconclusive; / = not tested or not shown; ! = not confirmed by another sample; [ ] = another dose, or the depositor's remark. This excerpt belongs to a sample that is enriched for hits. Unless noted, calls follow the shape of the dose curve; as a rule, active = well fitted curve in the direction sought with a large enough effect; inconclusive = small, poorly fitted or top-dose-only effect, or another doubt; inactive = no such curve, though single readings can be large; an effect the other way counts as inactive or inconclusive.

SMILES | PI4K2A block | HTT aggregate | HTT cytoprotect | GALK inh
O=C(CSc1cccc[n+]1[O-])CSc1cccc[n+]1[O-] | 2.9 | -8.6% | ? | 0.4%
COc1ccc(-n2nc(C(=O)N3CCCCC3)c3ccccc3c2=O)cc1 | 1.6 | 2.82µM* | 10.1% | 1.2%
Cc1ccc(-n2[nH]c(C)c(/C=N/NC(=O)c3ccc([N+](=O)[O-])cc3)c2=O)c(C)c1 | / | 12.6µM* | -134.3% | -0.3%
CCCCOn1c(C)c(C(=O)OCC)c2c3nonc3ccc21 | -2.0 | / | / | /
COn1c(C)c(C(C)=O)c2c3nonc3ccc21 | 1.4 | 35.5µM* | 5.6% | -0.2%
COc1cc(O)c(C(=O)c2ccccc2)cc1S(=O)(=O)O | -5.4 | 5.4% | ? | /
CN1C2=NC(c3ccccc3)CC(=O)N2/C(=C\c2ccccc2)C1c1ccccc1C(F)(F)F (stereo unspecified) | 6.8 | / | / | /
CC1(C(=O)O)NCCc2cc(O)c(O)cc21 (stereo unspecified) | / | / | -18.4% | /
CCCCSCCCNC(=S)Nc1ccccc1C | -1.6 | 22.4µM* | -12.3% | -0.5%
N#Cc1ccc(/C=C2\CC3(OC(=O)C4CCCCC4)CCCN2C3)cc1 (stereo unspecified) | -3.0 | / | / | /
CC(C)Cn1c(N)c(C(=O)CSc2ccc3c(c2)OCCO3)c(=O)n(C)c1=O | -2.0 | 2µM* | -26.1% | -3.0%
O=C(Nc1nc(-c2ccccn2)cs1)c1ccc(Br)s1 | 5.4 | 1.26µM* | -51.0% | 1.1%
Clc1ccc(-n2c(SCc3cccc4ccccc34)nnc2-c2cccnc2)cc1 | 1.4 | / | / | /
COc1cccc(/C=C2\Oc3ccc(O)cc3C2=O)c1O | -60.5* | / | / | 8.2%
O=C(c1ccc(-c2ccc(Cl)cc2)o1)N1CCN(c2ccc([N+](=O)[O-])cc2Cl)CC1 | -10.2 | 7.08µM* | 2.7%[10 µM] | -0.1%
O=C(Nc1ccccc1Br)C(=O)N1CCCC1 | 5.9 | -8.1% | 21.2%[10 µM] | -2.5%
c1ccc(CSc2ccc(-c3cccs3)nn2)nc1 | -2.7 | 0.0316µM* | -93.7% | 1.8%
CC(=O)c1cc(-c2cc(C(=O)O)cc([N+](=O)[O-])c2)c(=O)n2c1CCC2 | -10.8 | / | / | /
O=C(Nc1ccc(Cl)c([N+](=O)[O-])c1)c1ccc(NCCCN2CCOCC2)c([N+](=O)[O-])c1 | 3.2 | 0.5% | 18.0%[10 µM] | -1.1%
Cc1c(NC(=O)C2CCCN(S(=O)(=O)c3c(C(C)C)cc(C(C)C)cc3C(C)C)C2)c(=O)n(-c2ccccc2)n1C (stereo unspecified) | -0.6 | / | / | /
O=C1/C(=C/c2cccnc2)CC/C1=C\c1cccnc1 | 4.4 | 31.6% | 13.7% | 3.7%
COCO[C@@H]1CC(CO)=C[C@H]2OCO[C@H]21 | 3.4 | / | / | /
c1ccc(CN2CCC(Nc3ncnc4sccc34)CC2)cc1 | 2.6 | 10µM* | -33.0% | -0.3%
Cc1ccc(-n2c(SCC(=O)Nc3ccccc3-c3ccccc3)nnc2-c2cccs2)cc1 | 1.4 | / | / | /
N/C(=N\OC(=O)c1ccc2ccccc2c1)c1ccccn1 | -58.0* | 1.6% | -47.9%[10 µM] | 17.0%
SMILES | PI4K2A block | HTT aggregate | HTT cytoprotect | GALK inh
CCOC(=O)[C@]12CCCC=C1N(Cc1ccc(OC)cc1)C(=O)[C@@H]2CC(=O)NCCc1ccccc1OC | 1.1 | / | / | /
CC1=C(C(=O)OCC(C)C)C(c2cccc(F)c2)N2C(=O)C(C)SC2=N1 (stereo unspecified) | 6.3 | 4.4% | 11.8%[10 µM] | -3.2%
CCOC(=O)c1c(C(=O)OCC)c(C)n(N2C(=O)CSC2=S)c1C | -21.0 | 0.891µM* | 5.6%[10 µM] | 2.2%
O=C(NC1CCCCN(Cc2cccc(C(F)(F)F)c2)C1=O)c1cccc(F)c1 (stereo unspecified) | -6.6 | / | / | /
CNC(=O)c1c(I)c(NC(=O)CCCCC(=O)Nc2c(I)c(C(=O)O)c(I)c(C(=O)NC)c2I)c(I)c(C(=O)O)c1I | -2.0 | / | / | /
CC1=C(/C=C/C(C)=C/C=C/C(C)=C\CO)C(C)(C)CCC1 | / | / | 6.9% | /
CCCN(CCC)C1=CC(=[N+]2CCCC2)CC(C)(C)C1 | -1.4 | 11.2µM* | 33.8%[0.074 µM] | 0.0%
CCCc1ccc(C(=O)O/N=C(\N)c2ccccn2)cc1 | -85.1* | / | / | 18.1%
Cc1cc(-c2csc(NC(=O)c3ccc(=O)[nH]c3)n2)c(C)n1Cc1ccco1 | -61.8* | 17.2%[9.22 µM] | 24.8%[10 µM] | /
CN(C)c1ccc(/C=N/NC(=O)c2ccccn2)cc1 | -50.1* | 10.3%[9.22 µM] | -26.8%[10 µM] | 18.7%
COc1ccc(-c2cc(-c3nnc(SCC(=O)Nc4nccs4)n3N)[nH]n2)cc1 | 2.1 | / | / | /
CC(C)(C)CCN1C[C@@H]2C(CNC(=O)c3cc(Cl)cc(Cl)c3)[C@@H]2C1 (stereo partly specified) | 5.3 | / | / | /
CC(C)[C@H](NC(=O)OC(C)(C)C)C(=O)N1CCC(Oc2cccnc2)CC1 | -5.6 | / | / | /
CCCOc1ccc(Cn2cnc3ccccc32)cc1 | -1.4 | 25.1µM* | -8.7% | -4.1%
Cc1ccc(-n2nnnc2Sc2ccc(S(=O)(=O)NCCN(C)C)cc2[N+](=O)[O-])cc1 | -4.6 | 22.4µM* | -52.3%[10 µM] | -3.4%
COc1ccc(Nc2nc(N3CCCCC3)c3ccccc3n2)cc1 | 6.5 | 17.8µM* | -81.8% | -3.8%
CCN(CC)CC(=O)Oc1ccc(NC(C)=O)cc1 | -2.2 | / | / | /
C(=N\n1cnnc1)/c1ccc(OCc2ccccc2)cc1 | 1.0 | 0.3% | -21.8% | 8.5%
Cc1cc(C)n2nc(SCc3nnc(SCCCCl)o3)nc2n1 | -2.8 | 5.0% | -8.8% | -1.2%
Cc1ccc(-c2ccc(C(=O)Nc3ccccc3)o2)c2ccccc12 | -55.3* | 3.7% | / | /
CN(C)CCNC(=S)Nc1cccc(Cl)c1 | -51.2* | -16.1% | -11.2% | -0.5%
COc1ccc(-c2nc(NC(=O)CSc3nnc4ccccn34)ns2)cc1 | -3.0 | ? | -12.9% | -1.2%
COc1ccccc1C(=O)N1CCN(Cc2ccc3c(c2)OCO3)CC1 | 9.3 | 2.82µM* | 3.5%[10 µM] | 0.4%
O=C(CCN1CCN(c2ccccc2)CC1)N/N=C/c1ccccc1O | 3.3 | 12.6µM* | -130.5% | 8.8%
CCCC1CCC2(CC1)CCC2OC(=S)Nc1ccc(I)cc1 (stereo unspecified) | -0.8 | / | / | /
COc1ccc(S(=O)(=O)N2CCN(c3cc(-c4ccccc4)nc4ncnn34)CC2)cc1 | 1.2 | 12.6µM* | 4.0%[10 µM] | -0.9%
CCCCCOc1ccccc1/C(=C\SC)n1ccnc1 | 3.2 | / | / | /

From PubChem
